Hits are enriched below; roughly 7.5% of the tested compounds scored in any of these assays.
Rab9 prom act: activates the Rab9 promoter; Huh7 Rab9 promoter-luciferase reporter, luminescence, 24 h; Potency, µM (titrated, usually from 9.22 µM), without a hit: at the top dose activation, negative = inhibition, hits mostly activators; hit rate 2.8% among 320,000; AID 485297; note: % of control where 0% means no effect; nearly all actives have a fitted effect of over 60% in size
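Steps: seed 1500 Huh7 Rab9-luc cells per well, rest 2 h at 37 °C; add compound in DMSO; incubate 24 h; add luciferase reagent, 10 min ambient; read luminescence.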
SMN2 splice enh: SMN2 splice variant enhancement; HEK293 SMN2-luciferase splicing reporter, luminescence, 30-36 h; Potency, µM (doses to about 46.1 µM), inactives show at the top dose activity change, positive = activation, hits mostly activators; hit rate 2.8% among 210,000; note: % of control where 0% means no effect; nearly all actives have a fitted effect of over 55% in size
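qHTS luciferase splicing reporter: luminescence rises when SMN2 exon 7 is included in transfected HEK293 cells. Compound exposure lasted 30-36 h at 37C, with 4.5 mM final sodium butyrate as control, followed by a ONE-Glo read.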
FLuc modulator: inhibits or activates purified firefly luciferase, miR-21 counter-screen. purified FLuc, Km substrates, luminescence inhibition. Potency, µM (titrated, usually from 57.5 µM), for the others: at the highest dose activity change, negative = inhibition, hits mostly inhibitors. hit rate 6.9% among 360,000. AID 588342;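 note: plate controls were vehicle for no effect and reference inhibitor for full effect; nearly all actives have a fitted effect of over 55% in size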
Target sequence (P08659 whole entry, looked up): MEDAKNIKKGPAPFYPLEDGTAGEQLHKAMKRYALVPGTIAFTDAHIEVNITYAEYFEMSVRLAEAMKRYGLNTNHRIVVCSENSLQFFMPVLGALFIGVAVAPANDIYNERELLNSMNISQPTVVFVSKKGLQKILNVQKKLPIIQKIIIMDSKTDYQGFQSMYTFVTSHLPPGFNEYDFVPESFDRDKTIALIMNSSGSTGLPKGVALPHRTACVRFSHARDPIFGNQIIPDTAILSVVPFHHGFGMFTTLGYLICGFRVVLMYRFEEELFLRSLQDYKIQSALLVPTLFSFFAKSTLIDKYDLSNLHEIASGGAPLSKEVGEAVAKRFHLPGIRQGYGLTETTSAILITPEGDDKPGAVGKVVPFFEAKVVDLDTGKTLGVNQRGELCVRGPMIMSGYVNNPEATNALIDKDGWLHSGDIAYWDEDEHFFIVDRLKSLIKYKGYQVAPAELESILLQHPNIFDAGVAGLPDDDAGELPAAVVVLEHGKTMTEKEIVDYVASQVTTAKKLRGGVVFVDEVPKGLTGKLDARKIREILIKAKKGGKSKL
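Biochemical qHTS of compounds, final roughly 60 µM downward over six points, against 10 nM purified firefly luciferase using Km concentrations of substrates (10 uM D-luciferin, 10 uM ATP) in Tris acetate pH 7.5 buffer; luminescence output.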
KinaseGlo FLuc: blocks Kinase-Glo luciferase, a counter-screen artifact; Q27757; Kinase-Glo luciferase, ATP luminescence, 8 min; Potency, µM (series often up to 38.3 µM), for inactives: at the top dose activity change, negative = inhibition, most hits filed as inhibitors; hit rate 0.28% among 200,000; AID 1379; note: % is set by controls: 0 for no effect and ±100 for the full control effect; nearly all actives have a fitted effect of over 60% in size
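Substrate mix (final 50 mM imidazole pH 7.2, 50 mM KCl, 7 mM MgCl2, 10 uM ATP, 0.01% Tween 20, 0.05% BSA) plus pin-tool compound, then Kinase-Glo detection mix; 8 min ambient, luminescence read.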
NPC1 promoter act: NPC1 promoter activation | Huh7 NPC1 promoter luciferase reporter, 24 h | Potency, µM (highest dose often 9.22 µM), for inactives: top-dose activation, usual class: activators | hit rate 2.4% among 320,000; note: % of control where 0% means no effect; nearly all actives have a fitted effect of over 60% in size
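Cells: Huh7 expressing luciferase under the NPC1 promoter, 1500/well. Seeded 2 h, compound added, incubated 24 h at 37 °C. Luciferase reagent, 10 min ambient, then luminescence.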
ELG1 genotoxic: genotoxicity induction in ELG1-luciferase HEK293T cells; HEK293T ELG1-luciferase reporter, luminescence, 16 h; Potency, µM (highest dose often 46 µM), for the others: top-dose activity change, positive = activation, usual class: activators; hit rate 1.3% among 330,000; note: % of control where 0% means no effect; nearly all actives have a fitted effect of over 60% in size
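HEK293T cells expressing luciferase-tagged ELG1 were treated with compound or DMSO for 16 hr at 37°C. Luciferase activity was then read after 30 min with ONE-Glo at room temperature; rising signal flags genetic stress.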
Starred values were filed as active, the others as inactive; ? = inconclusive; / = no result given; [ ] = dose if it differs, or a comment. Calls come from the whole dose curve; as a rule, active = well fitted curve in the direction sought with a large enough effect; inconclusive = small, poorly fitted or top-dose-only effect, or another doubt; inactive = no such curve, though single readings can be large; an effect the other way counts as inactive or inconclusive. Potency is the fitted concentration of half-maximal effect.

SMILES | Rab9 prom act | SMN2 splice enh | FLuc modulator | KinaseGlo FLuc | NPC1 promoter act | ELG1 genotoxic
CC(=O)Nc1sc(N/N=C/c2ccc(C)cc2)nc1-c1ccc(C)cc1 | 4% | / | 8.5µM* | / | 7% | 10%
Cc1ccc(CSc2nnc(-c3ccc4c(c3)OCO4)o2)cc1 | -6% | 13% | ? | -6% | 3% | 8%
COc1ccc(C(=O)NC(=S)NNC(=O)c2ccccc2O)cc1 | 0% | / | 21µM* | / | 2% | 15%
CCN(CC)c1ccc(NC(=O)c2ccccc2OCC(=O)OC)cc1 | 19% | 12% | 21µM* | 1% | 17% | -1%
COC(=O)COC(=O)c1ccccc1NC(=O)c1ccccc1 | -6% | -8% | ? | 0% | 0% | 0%
COC(=O)c1cc(-c2ccc(OC)c(OC)c2)on1 | 1% | / | -11% | / | -2% | 1%
Cc1cc([N+](=O)[O-])ccc1NC(=O)c1cncc(Br)c1 | 1% | -4% | 2% | 2% | -3% | -5%
C=C1C(c2ccc(C)cc2)=CCc2cc(C)cc(C)c21 | / | 14µM* | / | / | / | /
Cc1cc(C)c2c(N)c(C(=O)NC3CCCC3)sc2n1 | 24% | 11% | ? | -2% | 7% | 10%
O=C1/C(=C/c2cccc(O)c2)SC(=S)N1CC1CCCO1 (stereo not given) | -9% | / | ? | / | -13% | 5%
CC1=NN(c2ccc(Cl)c(C(=O)O)c2)C(=O)/C1=C\c1ccc(-c2ccc(C(=O)O)cc2)o1 | 5% | 26% | 27µM* | -10% | 0% | 1%
Cc1ccc(CCC(=O)Nc2ccccc2F)s1 | ? | ? | 7.6µM* | -24% | ? | 10µM*
O=C(c1ccco1)N1CCN(C(c2ccccn2)c2nnnn2C2CCCC2)CC1 (stereo not given) | ? | 13µM* | 15µM* | -3% | ? | ?
C/C(=N\Nc1cc(Cl)nc(C)n1)c1ccccc1 | ? | 31% | 9.5µM* | -3% | ? | 9%
Cc1nn(C(C)C(=O)NCc2cccc(F)c2)c(=O)c2c1sc1ccccc12 (stereo not given) | / | / | 11µM* | / | / | /
O=C(O)CCCNC(=O)Cc1ccccc1 | 0% | / | -3% | / | 0% | 3%
CC1(C)CC(NC(=O)c2sc3cc(Cl)ccc3c2Cl)CC(C)(C)N1 | -6% | -30% | 0% | -1% | -5% | 7%
COc1ccccc1NC(=O)CSc1ccc(-c2ccccn2)nn1 | 15% | / | -18% | / | 12% | ?
O=C(COC(=O)c1cc(Cl)nc2ccccc12)c1ccc(Cl)cc1 | 0% | -7% | ? | 4% | -2% | -1%
CSCC[C@H](NS(=O)(=O)c1ccc(C(C)=O)cc1)c1nnc2ccccn12 | -4% | / | 1% | / | -5% | 0%
Cc1ccc(OCC(=O)O/N=C(\N)c2ccncc2)cc1C | ? | / | ? | / | 17% | 18%
O=C(COC(=O)c1ccccc1F)NC1CCCC1 | -1% | / | 24µM* | / | -2% | 1%
COc1ccc(Nc2cccc3ccccc23)cc1 | ? | / | 27µM* | / | 19% | 9%
CC(=O)c1sc(NC(=O)c2ccc(F)c(F)c2)nc1C | 3.2µM* | 1% | ? | -7% | ? | 16µM*
O=C(Nc1ccc(-c2cn3ccccc3n2)cc1)c1cc(Br)ccc1O | / | 2%[9.22 µM] | / | -2%[7.66 µM] | / | /
SMILES | Rab9 prom act | SMN2 splice enh | FLuc modulator | KinaseGlo FLuc | NPC1 promoter act | ELG1 genotoxic
COc1cccc(C(=O)Nc2ccc(C(F)(F)F)n(C)c2=O)c1 | 2.8µM* | / | 6µM* | ? | 2.8µM* | ?
COc1ccc(C(=O)COC(=O)c2ccc(NC(=O)c3ccccc3)cc2)cc1 | -3% | 7% | 1% | -2% | -6% | 19%
Cc1ccc(-c2nc(-c3ccncc3)no2)c(Cl)c1 | ? | / | 0.48µM* | / | 0.63µM* | 0.46µM*
C(=N\Nc1nc(Nc2ccccc2)nc(N2CCOCC2)n1)/c1c[nH]c2ccccc12 | -3% | 6% | 4.3µM* | -1% | -1% | -8%
O=C(N/N=C\c1cc(Br)cs1)c1ccncc1 | 4% | / | ? | / | -38% | -6%
COC(=O)c1ccccc1NC(=O)COc1ccccc1[N+](=O)[O-] | 8% | -14% | -17% | -1% | 4% | 0%
CC1CCCCC1NC(=O)CSc1nnc(COc2ccccc2Cl)o1 (stereo not given) | 3% | 7% | 21µM* | -1% | 3% | 1%
CC(=O)Nc1ccc(-c2csc(NC(C)c3ccccc3)n2)cc1 (stereo not given) | -10% | 22% | ? | -5% | 3% | -2%
COc1ccc(C)cc1NC(=O)CC1NCCNC1=O (stereo not given) | / | 8% | 4% | / | / | /
Cc1ccc(/C=C2/Sc3ccc(C(=O)NCCN4CCOCC4)cc3NC2=O)cc1 | 1% | / | ? | / | -3% | 4%
CC(C)c1ccc(C(O)Cc2nc3ccccc3n2C)cc1 (stereo not given) | 4µM* | / | 9.5µM* | / | ? | ?
Cc1cc(-c2ccccc2)nc(N/N=C/c2ccc([N+](=O)[O-])cc2)n1 | 1% | 1%[1.84 µM] | -26% | -2% | -3% | -8%
CCOC(=O)Cn1nc(NC(=O)c2cc(OC)cc(OC)c2)cc1C | 4% | / | -11% | / | 8% | 4%
Cc1cccc(C(=O)Nc2ccc(O)cc2)c1 | ? | 27% | ? | -12% | ? | 27%
CC(C)(CO)NC(=S)NCc1ccco1 | -2% | / | 4% | / | -2% | -2%
CC(=O)Nc1sc2c(c1C(N)=O)CCC2 | 0% | 3% | 1% | 0% | 2% | -3%

Screening results as filed in PubChem.
